In test [1] the target is Glycogen synthase kinase-3 beta (Homo sapiens) (UniProt P49841). The test is described as follows: NVS_ENZ_hGSK3b: NovaScreen (NVS) Enzymatic Assay for human Glycogen Synthase Kinase-3 beta (GSK3b) (AID 2283165). The gist of the method: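 Recombinant enzyme with specific fluorescent substrate, 1 h, product separated by electrophoretic mobility shift. Primary duplicate screen at 25 uM; actives (e.g. 30% inhibition) followed in singleton concentration-response to 50 uM. Signal loss fitted versus DMSO.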

The target of test [2] is human Matrix Metalloproteinase-3 (MMP3), MMP3 (gene 4314) (UniProt P08254). The test is described as follows: NVS_ENZ_hMMP3: NovaScreen (NVS) Enzymatic Assay for human Matrix Metalloproteinase-3 (MMP3) (AID 2283185). The gist of the method:
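Cell-free recombinant human MMP3 activity, fluorescence intensity read 1 h after dosing. Primary screen duplicate at 25 uM, actives retested in concentration series; loss of signal vs DMSO baseline.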

For test [3], the target named is human Janus Kinase 2 (Jak2), JAK2 (gene 3717) (UniProt O60674). The experiment in a line: NVS_ENZ_hJak2: NovaScreen (NVS) Enzymatic Assay for human Janus Kinase 2 (Jak2) (AID 2283169). In short, it runs like this:
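Cell-free recombinant human JAK2 enzyme activity assay, fluorescence/electrophoretic mobility shift read 1 h after dosing. Screened in duplicate at 25 uM, then concentration-response up to 50 uM; activity as signal loss relative to DMSO.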

Test [4] deals with human Insulin Receptor (InsR), INSR (gene 3643) (UniProt P06213). The experiment in a line: NVS_ENZ_hInsR: NovaScreen (NVS) Enzymatic Assay for human Insulin Receptor (InsR) (AID 2283168). The gist of the method:
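Fluorescent substrate phosphorylation by recombinant kinase, product resolved by electrophoretic mobility shift, read 1 h after dosing. Screened in duplicate at 25 uM; hits (e.g., 30% inhibition) run in concentration-response to 50 uM; DMSO as baseline.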

Test [5] has as its target human Ephrin type-A Receptor 1 (EphA1), EPHA1 (gene 2041) (UniProt P21709). The test is described as follows: NVS_ENZ_hEphA1: NovaScreen (NVS) Enzymatic Assay for human Ephrin type-A Receptor 1 (EphA1) (AID 2283158).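 Also: activity is signal loss versus DMSO meaning EphA1 kinase inhibition.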 The gist of the method:
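Chemicals first tested in duplicate at 25 uM against recombinant EphA1 with a fluorescent substrate; those passing threshold went to singleton dose-response topping at 50 uM. Activity read 1 h later as mobility-shift fluorescence, loss of signal relative to DMSO.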

The target in test [6] is human MAP Kinase-Activated Protein Kinase 2 (MAPKAPK2), MAPKAPK2 (gene 9261) (UniProt P49137). The experiment in a line: NVS_ENZ_hMAPKAPK2: NovaScreen (NVS) Enzymatic Assay for human MAP Kinase-Activated Protein Kinase 2 (MAPKAPK2) (AID 2283178). The gist of the method:
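Cell-free recombinant human MAPKAPK2 activity measured by fluorescence with electrophoretic mobility shift separation of substrate and product, 1 hr after dosing. Loss of signal versus DMSO; primary screen at 25 uM, concentration-response up to 50 uM.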

For test [7], the target named is Collagenase 3 (Homo sapiens) (UniProt P45452). The experiment in a line: NVS_ENZ_hMMP13: NovaScreen (NVS) Enzymatic Assay for human Matrix Metalloproteinase-13 (MMP13) (AID 2283182). In short, it runs like this: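 Recombinant MMP13 cleaving fluorescent substrate, cell-free, measured 1 h after dosing. Primary duplicate screen at 25 uM; actives tested in concentration-response up to 50 uM; loss of signal relative to DMSO.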

Test [8] has as its target human Matrix Metalloproteinase-7 (MMP7), MMP7 (gene 4316) (UniProt P09237). The test is described as follows: NVS_ENZ_hMMP7: NovaScreen (NVS) Enzymatic Assay for human Matrix Metalloproteinase-7 (MMP7) (AID 2283183). In short, it runs like this:
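Cell-free fluorescence enzymatic assay read 1 h after compound addition, activity loss analyzed against DMSO. Primary duplicate testing at 25 uM; compounds meeting threshold rerun in singleton concentration-response up to 50 uM.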

In test [9] the target is human Matrix Metalloproteinase-2 (MMP2), MMP2 (gene 4313) (UniProt P08253). The test is described as follows: NVS_ENZ_hMMP2: NovaScreen (NVS) Enzymatic Assay for human Matrix Metalloproteinase-2 (MMP2) (AID 2283184). In short, it runs like this:
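Cell-free recombinant MMP2 activity with a fluorescent substrate, read 1 h after dosing. Primary screen in duplicate at 25 uM; actives then run in concentration series; loss of signal fitted versus DMSO.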

For test [10], the target named is human Matrix Metalloproteinase-9 (MMP9), MMP9 (gene 4318) (UniProt P14780). The test is described as follows: NVS_ENZ_hMMP9: NovaScreen (NVS) Enzymatic Assay for human Matrix Metalloproteinase-9 (MMP9) (AID 2283190).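 Also: cell-free recombinant MMP9 protease activity read by fluorescent substrate signal; active means inhibition seen as loss of fluorescence signal versus DMSO.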 In short, it runs like this:
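Cell-free fluorescence-intensity enzyme activity assay using extracted protein, read 1 h after dosing. Loss of signal versus DMSO baseline indicates inhibition; primary screen in duplicate at 25 uM, actives followed up in concentration series.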

Test [11] concerns the target human Phosphoinositide 3-kinase alpha (PI3Ka), PIK3CA (gene 5290) (UniProt P42336). The experiment in a line: NVS_ENZ_hPI3Ka: NovaScreen (NVS) Enzymatic Assay for human Phosphoinositide 3-kinase alpha (PI3Ka) (AID 2283196). The gist of the method: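 Enzyme activity as fluorescence after mobility-shift separation of substrate and product, 1 h reaction, recombinant human PI3Kα; concentration-response to 50 uM max for chemicals passing a 25 uM duplicate screen.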

In test [12] the target is human LYN Proto-Oncogene, Src family Tyrosine Kinase (LynA), LYN (gene 4067) (UniProt P07948). The test is described as follows: NVS_ENZ_hLynA: NovaScreen (NVS) Enzymatic Assay for human LYN Proto-Oncogene, Src family Tyrosine Kinase (LynA) (AID 2283173). The gist of the method: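 Recombinant kinase with fluorescent substrate; product separated from substrate by electrophoretic mobility shift and read 1 h after dosing. Duplicate screen at 25 uM, then concentration-response up to 50 uM; activity scored as signal loss against DMSO.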

Test [13] deals with human Mitogen- and Stress-activated Protein Kinase-1 (Msk1), RPS6KA5 (gene 9252) (UniProt O75582). The experiment in a line: NVS_ENZ_hMsk1: NovaScreen (NVS) Enzymatic Assay for human Mitogen- and Stress-activated Protein Kinase-1 (Msk1) (AID 2283187). In short, it runs like this:
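Recombinant kinase with fluorescent substrate; product separated by electrophoretic mobility shift, read 1 h after dosing. Screened in duplicate at 25 uM; hits (e.g. ≥30% inhibition) tested in concentration–response up to 50 uM. DMSO baseline.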

For test [14], the target named is human Phosphodiesterase 4A1 (PDE4A1), PDE4A (gene 5141) (UniProt P27815). The test is described as follows: NVS_ENZ_hPDE4A1: NovaScreen (NVS) Enzymatic Assay for human Phosphodiesterase 4A1 (PDE4A1) (AID 2283191). The gist of the method:
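Cell-free recombinant human PDE4A1 with fluorescent substrate; product separated by electrophoretic mobility shift, 1 h. Screened at 25 uM, then up to 50 uM in concentration-response; loss of signal fitted against DMSO.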

Test [15] addresses human Phosphodiesterase 5 (PDE5), PDE5A (gene 8654) (UniProt O76074). The experiment in a line: NVS_ENZ_hPDE5: NovaScreen (NVS) Enzymatic Assay for human Phosphodiesterase 5 (PDE5) (AID 2283194). In short, it runs like this: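 Recombinant human PDE5 with specific substrate, read 1 h after dosing by fluorescence with electrophoretic mobility-shift separation of substrate and product. Initial single-concentration duplicate screen at 25 uM, actives followed in concentration series; loss of activity versus DMSO.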

The target in test [16] is human Phosphodiesterase 10 (PDE10), PDE10A (gene 10846) (UniProt Q9Y233). The experiment in a line: NVS_ENZ_hPDE10: NovaScreen (NVS) Enzymatic Assay for human Phosphodiesterase 10 (PDE10) (AID 2283195). In short, it runs like this:
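Recombinant human PDE10 with fluorescent substrate, 1 h, product separated by electrophoretic mobility shift. Loss of enzyme activity fitted against DMSO; initial screen 25 uM in duplicate, actives run to 50 uM maximum.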

The target of test [17] is human c-Jun N-terminal Kinases (JNK2), MAPK9 (gene 5601) (UniProt P45984). The test is described as follows: NVS_ENZ_hJNK2: NovaScreen (NVS) Enzymatic Assay for human c-Jun N-terminal Kinases (JNK2) (AID 2283171). In short, it runs like this:
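Cell-free recombinant human JNK2 activity assay; fluorescent substrate and product separated by electrophoretic mobility shift, read 1 h after dosing. Primary duplicate screen at 25 uM; actives run in concentration-response up to 50 uM, relative to DMSO.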

The target in test [18] is Mitogen-activated protein kinase 3 (Homo sapiens) (UniProt P27361). The experiment in a line: NVS_ENZ_hMAPK3: NovaScreen (NVS) Enzymatic Assay for human Mitogen-Activated Protein Kinase 3 (MAPK 3) (AID 2283177). In short, it runs like this:
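Cell-free enzymatic assay with recombinant protein and specific substrate; fluorescence and electrophoretic mobility shift read-out 1 h after dosing. Primary screen duplicate at 25 uM; actives then run in concentration-response up to 50 uM, loss of signal versus DMSO.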

The target in test [19] is cAMP-dependent protein kinase catalytic subunit alpha (Homo sapiens) (UniProt P17612). The experiment in a line: NVS_ENZ_hPKA: NovaScreen (NVS) Enzymatic Assay for human Protein Kinase A (PKA) (AID 2283192). In short, it runs like this: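 Recombinant human PKA with specific fluorescent substrate, product separated by electrophoretic mobility shift, read 1 h after dosing. Primary screen at 25 uM in duplicate; actives then run in concentration-response up to 50 uM, activity relative to DMSO.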

Records with an inconclusive call do not appear. Calls of active or inactive are those of the source. The calls were made as follows: active = hit-call score of the fitted dose curve at least 0.9, where 1 is the maximum; inconclusive = response in the unintended direction; inactive = score below 0.9.

As usually defined, the AC50 is the concentration giving half of the maximal activity seen.

Sequence of human Phosphoinositide 3-kinase alpha (PI3Ka), PIK3CA (gene 5290) (P42336 whole entry, looked up): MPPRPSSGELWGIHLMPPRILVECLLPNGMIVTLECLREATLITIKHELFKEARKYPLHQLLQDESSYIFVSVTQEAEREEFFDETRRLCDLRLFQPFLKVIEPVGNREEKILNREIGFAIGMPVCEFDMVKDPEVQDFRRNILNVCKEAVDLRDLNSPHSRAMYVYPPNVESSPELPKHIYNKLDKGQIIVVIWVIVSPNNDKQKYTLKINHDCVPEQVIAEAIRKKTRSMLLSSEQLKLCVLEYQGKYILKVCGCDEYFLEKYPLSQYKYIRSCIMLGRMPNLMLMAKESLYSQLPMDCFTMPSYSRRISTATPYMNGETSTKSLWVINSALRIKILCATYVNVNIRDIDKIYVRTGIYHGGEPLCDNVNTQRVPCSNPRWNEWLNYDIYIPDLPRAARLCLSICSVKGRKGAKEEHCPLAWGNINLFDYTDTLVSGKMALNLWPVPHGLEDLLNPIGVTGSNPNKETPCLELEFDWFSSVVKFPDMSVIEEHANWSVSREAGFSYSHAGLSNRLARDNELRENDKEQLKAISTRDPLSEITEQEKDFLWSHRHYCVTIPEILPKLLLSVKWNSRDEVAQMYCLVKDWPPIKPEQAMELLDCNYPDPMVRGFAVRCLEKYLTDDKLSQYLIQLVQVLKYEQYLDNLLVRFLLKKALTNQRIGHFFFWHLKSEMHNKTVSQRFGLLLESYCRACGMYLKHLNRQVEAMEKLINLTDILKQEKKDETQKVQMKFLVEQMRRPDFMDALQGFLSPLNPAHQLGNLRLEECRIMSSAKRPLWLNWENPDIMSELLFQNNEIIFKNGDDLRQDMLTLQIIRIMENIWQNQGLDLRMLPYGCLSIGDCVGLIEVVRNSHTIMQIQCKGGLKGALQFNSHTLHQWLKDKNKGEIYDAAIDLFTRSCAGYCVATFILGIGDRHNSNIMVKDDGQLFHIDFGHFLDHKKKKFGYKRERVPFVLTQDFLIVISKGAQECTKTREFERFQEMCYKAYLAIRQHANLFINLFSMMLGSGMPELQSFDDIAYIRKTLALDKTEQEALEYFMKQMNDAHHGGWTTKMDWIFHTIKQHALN
Sequence of human Ephrin type-A Receptor 1 (EphA1), EPHA1 (gene 2041) (P21709 whole entry, looked up): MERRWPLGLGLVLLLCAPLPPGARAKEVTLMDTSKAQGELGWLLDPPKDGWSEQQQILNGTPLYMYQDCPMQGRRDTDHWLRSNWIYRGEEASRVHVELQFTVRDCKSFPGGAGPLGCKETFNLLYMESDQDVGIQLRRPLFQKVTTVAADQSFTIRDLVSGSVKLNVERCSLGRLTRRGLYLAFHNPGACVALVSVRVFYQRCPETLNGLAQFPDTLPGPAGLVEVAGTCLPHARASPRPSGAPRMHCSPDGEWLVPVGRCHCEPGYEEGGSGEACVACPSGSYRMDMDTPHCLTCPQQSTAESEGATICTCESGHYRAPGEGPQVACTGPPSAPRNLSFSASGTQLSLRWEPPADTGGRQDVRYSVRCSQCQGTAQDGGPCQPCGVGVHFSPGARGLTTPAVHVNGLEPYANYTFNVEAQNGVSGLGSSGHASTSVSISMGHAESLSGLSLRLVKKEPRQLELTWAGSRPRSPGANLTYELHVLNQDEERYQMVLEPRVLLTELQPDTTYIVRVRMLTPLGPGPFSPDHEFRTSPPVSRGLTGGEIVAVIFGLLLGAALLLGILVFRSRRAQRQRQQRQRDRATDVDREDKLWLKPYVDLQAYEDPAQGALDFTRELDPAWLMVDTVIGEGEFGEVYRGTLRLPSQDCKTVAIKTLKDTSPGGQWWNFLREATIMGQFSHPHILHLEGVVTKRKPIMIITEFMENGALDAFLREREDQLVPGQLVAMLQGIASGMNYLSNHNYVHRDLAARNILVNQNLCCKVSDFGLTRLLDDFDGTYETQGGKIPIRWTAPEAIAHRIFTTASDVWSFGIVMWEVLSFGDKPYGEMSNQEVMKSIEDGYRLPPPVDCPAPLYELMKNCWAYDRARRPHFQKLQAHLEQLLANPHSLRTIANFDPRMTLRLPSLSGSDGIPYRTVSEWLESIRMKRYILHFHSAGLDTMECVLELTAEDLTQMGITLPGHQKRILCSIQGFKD
Sequence of Glycogen synthase kinase-3 beta (Homo sapiens) (P49841 whole entry, looked up): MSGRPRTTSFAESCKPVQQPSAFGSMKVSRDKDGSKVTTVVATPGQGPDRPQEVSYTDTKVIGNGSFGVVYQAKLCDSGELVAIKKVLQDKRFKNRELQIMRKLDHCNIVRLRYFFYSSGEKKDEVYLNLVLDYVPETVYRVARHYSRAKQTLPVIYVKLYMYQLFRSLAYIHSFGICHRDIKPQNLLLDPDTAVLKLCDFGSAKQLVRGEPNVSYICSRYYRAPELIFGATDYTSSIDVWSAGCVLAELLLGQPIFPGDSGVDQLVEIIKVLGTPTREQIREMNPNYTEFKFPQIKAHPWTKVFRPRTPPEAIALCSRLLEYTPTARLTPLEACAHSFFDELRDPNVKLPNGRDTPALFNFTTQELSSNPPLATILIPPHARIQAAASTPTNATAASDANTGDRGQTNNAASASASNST
Sequence of human Matrix Metalloproteinase-9 (MMP9), MMP9 (gene 4318) (P14780 whole entry, looked up): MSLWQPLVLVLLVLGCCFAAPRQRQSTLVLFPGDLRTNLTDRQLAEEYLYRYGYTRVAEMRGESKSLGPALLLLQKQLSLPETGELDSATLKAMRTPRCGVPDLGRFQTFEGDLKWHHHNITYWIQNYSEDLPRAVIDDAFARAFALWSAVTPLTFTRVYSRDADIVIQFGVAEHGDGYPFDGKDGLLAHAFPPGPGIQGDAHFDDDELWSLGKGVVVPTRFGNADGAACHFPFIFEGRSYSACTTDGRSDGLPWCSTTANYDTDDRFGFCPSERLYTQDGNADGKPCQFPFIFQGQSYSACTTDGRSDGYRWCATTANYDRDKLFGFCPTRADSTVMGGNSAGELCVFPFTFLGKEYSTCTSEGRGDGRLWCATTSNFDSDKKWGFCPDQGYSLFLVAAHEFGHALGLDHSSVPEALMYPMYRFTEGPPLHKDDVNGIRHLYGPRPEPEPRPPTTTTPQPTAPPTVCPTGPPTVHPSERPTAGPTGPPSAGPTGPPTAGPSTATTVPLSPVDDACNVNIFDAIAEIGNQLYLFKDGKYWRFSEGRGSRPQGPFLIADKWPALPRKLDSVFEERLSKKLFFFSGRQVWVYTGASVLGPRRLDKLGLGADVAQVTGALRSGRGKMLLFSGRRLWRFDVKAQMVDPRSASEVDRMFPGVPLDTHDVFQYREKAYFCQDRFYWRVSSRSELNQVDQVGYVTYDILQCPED
Sequence of human Matrix Metalloproteinase-3 (MMP3), MMP3 (gene 4314) (P08254 whole entry, looked up): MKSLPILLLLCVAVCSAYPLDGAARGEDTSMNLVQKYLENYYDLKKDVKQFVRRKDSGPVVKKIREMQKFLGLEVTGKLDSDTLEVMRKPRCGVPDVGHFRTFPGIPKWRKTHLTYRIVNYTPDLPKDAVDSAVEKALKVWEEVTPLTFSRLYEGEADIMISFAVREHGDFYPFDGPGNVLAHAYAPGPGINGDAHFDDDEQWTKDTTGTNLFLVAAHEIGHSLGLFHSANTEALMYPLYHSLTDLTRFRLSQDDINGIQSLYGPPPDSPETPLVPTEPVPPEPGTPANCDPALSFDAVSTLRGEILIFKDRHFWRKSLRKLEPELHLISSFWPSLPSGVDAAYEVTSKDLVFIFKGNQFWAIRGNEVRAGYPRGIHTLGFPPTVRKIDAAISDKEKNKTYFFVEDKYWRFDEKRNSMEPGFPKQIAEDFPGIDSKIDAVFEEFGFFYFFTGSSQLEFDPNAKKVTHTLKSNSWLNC
Sequence of human Insulin Receptor (InsR), INSR (gene 3643) (P06213 whole entry, looked up): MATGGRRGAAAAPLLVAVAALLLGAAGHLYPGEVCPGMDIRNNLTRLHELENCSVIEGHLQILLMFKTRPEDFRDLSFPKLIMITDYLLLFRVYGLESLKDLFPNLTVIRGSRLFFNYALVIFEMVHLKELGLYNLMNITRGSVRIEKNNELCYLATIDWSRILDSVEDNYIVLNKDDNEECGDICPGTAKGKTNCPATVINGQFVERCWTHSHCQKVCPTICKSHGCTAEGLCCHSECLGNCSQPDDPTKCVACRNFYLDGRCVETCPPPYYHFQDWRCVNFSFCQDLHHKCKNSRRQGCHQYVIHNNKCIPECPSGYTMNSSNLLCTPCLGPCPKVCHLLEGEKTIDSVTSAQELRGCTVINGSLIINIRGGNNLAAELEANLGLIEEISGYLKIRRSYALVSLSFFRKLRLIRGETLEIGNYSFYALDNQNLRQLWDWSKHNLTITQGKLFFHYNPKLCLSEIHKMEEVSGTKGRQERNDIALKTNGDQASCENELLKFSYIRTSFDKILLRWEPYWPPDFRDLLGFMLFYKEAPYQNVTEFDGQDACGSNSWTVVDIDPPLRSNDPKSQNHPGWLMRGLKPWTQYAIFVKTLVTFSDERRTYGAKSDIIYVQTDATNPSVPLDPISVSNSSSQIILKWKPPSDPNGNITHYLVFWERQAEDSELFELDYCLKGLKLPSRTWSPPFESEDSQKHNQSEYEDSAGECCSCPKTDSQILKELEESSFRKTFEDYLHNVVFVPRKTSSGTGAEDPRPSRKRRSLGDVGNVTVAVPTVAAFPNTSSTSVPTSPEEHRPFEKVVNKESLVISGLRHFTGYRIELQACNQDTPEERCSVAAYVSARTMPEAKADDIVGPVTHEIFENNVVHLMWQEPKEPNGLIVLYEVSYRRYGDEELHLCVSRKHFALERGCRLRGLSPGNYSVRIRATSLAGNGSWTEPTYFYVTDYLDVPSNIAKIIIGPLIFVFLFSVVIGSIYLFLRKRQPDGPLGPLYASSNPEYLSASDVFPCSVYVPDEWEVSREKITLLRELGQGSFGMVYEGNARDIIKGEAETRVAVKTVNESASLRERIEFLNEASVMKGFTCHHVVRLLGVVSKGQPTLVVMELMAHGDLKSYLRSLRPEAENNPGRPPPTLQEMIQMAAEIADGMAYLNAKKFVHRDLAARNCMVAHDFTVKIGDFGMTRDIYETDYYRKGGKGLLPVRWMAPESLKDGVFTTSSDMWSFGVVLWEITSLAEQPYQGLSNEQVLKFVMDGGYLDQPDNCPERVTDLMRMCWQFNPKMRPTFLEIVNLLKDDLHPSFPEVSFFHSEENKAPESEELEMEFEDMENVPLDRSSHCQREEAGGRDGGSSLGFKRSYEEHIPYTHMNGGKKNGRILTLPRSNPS

For `O=C(O)c1ccccc1-n1cc(C(=O)O)c(=O)c2cc(Nc3c(F)cc(F)cc3Cl)c(Cl)cc21`, the result in test [1] was inactive. Moreover, the AC50 in [2] is 21.8 µM (active).
Consider `CCO[Si](CCCNC(N)=O)(OCC)OCC`, for which the call in [3] was inactive.
Consider `OCCO`, for which the result in test [4] was inactive.
`CC(O)CC(C)(C)O` (stereo not drawn): in [5], the outcome was inactive.
In the case of `Oc1ccccc1`, the result in test [1] was inactive.
Regarding `CCCCCCCCOC(=O)c1cc(O)c(O)c(O)c1`, the compound was classed as inactive in test [1], in test [6] and in [11]. For the same compound, the AC50 in test [7] is 2.83 µM (active); in test [8] it was 22.1 µM (active); in test [9], 1.47 µM (active); in test [2], 5.82 µM (active); in test [10] it was 1.09 µM (active).
As for `CC1=CC(=O)/C(=C(/C)O)C(=O)O1`, the result in [1] was inactive.
Consider `CCN(Cc1cccnc1)C(=O)c1cccc(Cl)c1[C@]1(C)C(=O)N(Cc2ccc(OC)cc2OC)c2ccc(Cl)cc21`, for which the compound was classed as inactive in test [1] and in [2]. In addition, the AC50 is 9.38 µM (active) in [7], 14.8 µM (active) in test [9] and 24.9 µM (active) in [10].
Take `CCCCCCCCN(C)CCCCCCCC`: the call in test [5] and in [11] was inactive.
Consider `CCN(CC)C(=O)c1cc(S(=O)(=O)Cc2ccccc2)c(N2CCC(c3ccccc3)CC2)cc1N(CC)CCN(C)C`, for which the result in test [3], in test [12], in test [13] and in test [15] was inactive. In addition, the figures for the AC50 in test [14] and in test [16] were 9.38 µM (active) and 16 µM (active), respectively.
As to `O=C1O[C@H]([C@@H](O)CO)C(O)=C1O`, the compound was classed as inactive in [5], in [4], in test [2] and in test [11].
Turning to `CCCCCCCCCCCCO`, the compound was classed as inactive in test [1].
Consider `COc1ccc2cc(S(=O)(=O)N[C@H](CC(=O)N[C@H](Cc3ccc(CN4[C@H](C)CCC[C@@H]4C)cc3)C(=O)N(C)C(C)C)c3ccc4c(c3)OCO4)ccc2c1`, for which the call in [1] and in test [10] was inactive.
`CCCCCc1ccc(N)cc1`: the compound was called inactive in [5].
As to `COc1cc(C(=O)NC2CCN(C)CC2)ccc1Nc1ncc2c(n1)N(C1CCCC1)CC(F)(F)C(=O)N2C`, the AC50 in test [4] was 7.46 nM (active); in [14] it was 9.1 µM (active); in test [19], 6.04 µM (active); in [15], 3.76 nM (active); in test [16] it was 3.76 µM (active). In addition, the compound was classed as inactive in test [17] and in test [18].

These data come from PubChem BioAssay (EPA / NIEHS).
